Drawing on PubChem BioAssay (NCATS), this text covers Potency and activity (max response) for 20 compounds.

Where “and” joins values, the source holds several entries; their conditions need not be identical. Equal entries are not always repeated. Inconclusive results are not listed. Unmarked numbers belong to inactive results. Calls of active or inactive are those of the source. Calls come from the whole dose curve; as a rule, active = well fitted curve in the direction sought with a large enough effect; inconclusive = small, poorly fitted or top-dose-only effect, or another doubt; inactive = no such curve, though single readings can be large; an effect the other way counts as inactive or inconclusive.

Experiment [1] is described as follows: Quantitative highthroughput screen to assess conditional lethalithy of NOMO1 cells grown in RPMI1640 with untreated serum (RPMI+s) (AID 1963876).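 For viability: 100% = DMSO wells and 0% = empty wells without cells.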 Note: nearly all actives have a fitted effect of over 35% in size. In outline:
(§1)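 Each medium arm—HPLM with 10% dialyzed FBS, or RPMI1640 with 5 mM glucose and 10% untreated or dialyzed FBS—was screened against an 11-point, 3-fold compound titration for 48 h at 37 °C, with CellTiter-Glo luminescence as endpoint.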

Experiment [2] can be described thus: Quantitative highthroughput screen to assess conditional lethalithy of NOMO1 cells grown in Human Plasma-Like Medium with dialyzed fetal bovine serum (HPLM+ds) (AID 1963878).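 For viability: 100% = DMSO wells and 0% = empty wells on each plate.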 Note: nearly all actives have a fitted effect of over 35% in size. In outline: as §1
Experiment [3] in a line: Quantitative highthroughput screen to assess conditional lethalithy of P12 Ichikawa cells grown in Human Plasma-Like Medium with dialyzed fetal bovine serum (HPLM+ds) (AID 1963879). For viability: series mostly up to about 46 µM. Note: nearly all actives have a fitted effect of over 35% in size. The following applies: Potency: viability. In outline: as §1
Experiment [4] can be described thus: Quantitative highthroughput screen to assess conditional lethalithy of P12 Ichikawa cells grown in RPMI1640 with dialyzed fetal bovine serum (RPMI+ds) (AID 1963880).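 For viability: 100% = DMSO wells and 0% = empty wells on each plate.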 Note: nearly all actives have a fitted effect of over 35% in size. The following applies: Potency: P12-Ichikawa viability. A digest of the protocol:
as §1

Experiment [5] can be described thus: Quantitative highthroughput screen to assess conditional lethalithy of P12 Ichikawa cells grown in RPMI1640 with untreated serum (RPMI+s) (AID 1963881).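 For viability: series mostly up to about 46 µM; 100% = DMSO wells and 0% = empty wells without cells.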 Note: nearly all actives have a fitted effect of over 35% in size. The following applies: Potency: viability. In outline: as §1
Experiment [6] in a line: Quantitative highthroughput screen to assess conditional lethalithy of SEM cells grown in Human Plasma-Like Medium with dialyzed fetal bovine serum (HPLM+ds) (AID 1963882). For viability: series mostly up to about 46 µM. Note: nearly all actives have a fitted effect of over 35% in size. In outline: as §1
Experiment [7] can be described thus: Quantitative highthroughput screen to assess conditional lethalithy of SEM cells grown in RPMI1640 with dialyzed fetal bovine serum (RPMI+ds) (AID 1963884).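 For viability: series mostly up to about 46 µM; 100% = DMSO control wells and 0% = empty wells without cells.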 Note: nearly all actives have a fitted effect of over 35% in size. A digest of the protocol: as §1
The nature of experiment [8]: Quantitative highthroughput screen to assess conditional lethalithy of SEM cells grown in RPMI1640 with unreated serum (RPMI+s) (AID 1963883).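 For viability: 100% = DMSO wells and 0% = empty wells without cells.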 Note: nearly all actives have a fitted effect of over 35% in size. A digest of the protocol: as §1
Experiment [9] can be described thus: Cellular viability qHTS for adrenocortical cancer (ACC) cell line SW-13 (AID 1963989).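 For activity (max response): cells grown in serum-free medium with ITS supplement; % is set by controls: 0 for no effect and ±100 for the full control effect.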 Note: nearly all actives have a fitted effect of over 65% in size. The following applies: SW-13 ACC cells viability, CellTiter-Glo, 48 h; activity (max response): hits give low values. A digest of the protocol: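 48 h treatment, SW-13 in ITS/DMEM serum-free; doses up to 46 uM; readout CellTiter-Glo luminescence; curve fit four-parameter logistic.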
A general note: qHTS replaces the single test concentration by a dilution series.

Experiment [10] in a line: Cellular viability qHTS for adrenocortical cancer (ACC) cell line NCI-H295R (AID 1963990). Note: nearly all actives have a fitted effect of over 60% in size. In outline:
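Compound titrations (up to 46 uM final) are applied to NCI-H295R cultures for 48 h at 37C. Viable cell number is estimated by CellTiter-Glo signal, normalised to DMSO and doxorubicin controls.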
Potency is the fitted concentration of half-maximal effect.

Take `COc1cc(C)c(C=CC(C)=CC=CC(C)=CC(=O)O)c(C)c1C`: the Potency entry in [1], in experiment [2], in experiment [3], in experiment [4], in [5] and in [6] was “inactive” each time. The Potency entry in experiment [7] was “inactive”.
As to `O=C(CCCN1CCC(O)(c2ccc(Cl)cc2)CC1)c1ccc(F)cc1`, the Potency result in experiment [1], in experiment [2], in experiment [4], in [6], in experiment [8] and in experiment [7] was “inactive” throughout.
In the case of `CC(C)(C)[N+]([O-])=Cc1ccc(S(=O)(=O)O)cc1S(=O)(=O)O`, the Potency entry in [1], in [2], in experiment [3], in experiment [5], in experiment [6] and in experiment [8] was “inactive” in each case. For the same compound, in [7], the Potency result is “inactive”.
With `CC(C)(C)NC(=O)[C@H]1CN(Cc2cccnc2)CCN1C[C@@H](O)C[C@@H](Cc1ccccc1)C(=O)N[C@H]1c2ccccc2C[C@H]1O`, the Potency entry in experiment [1], in experiment [2] and in [6] was “inactive” throughout.
`C[C@@H]1CC[C@@]2(OC1)OC1CC3C4CC=C5CC(O)CCC5(C)C4CCC3(C)C1[C@@H]2C` (stereo partly specified): the Potency is 14.8 µM (active) in experiment [1], 13.2 µM (active) in experiment [2], 11.8 µM (active) in experiment [3] and 18.7 µM (active) in [4]. In addition, in [9], the activity (max response) is -3.87%. In addition, the Potency entry in experiment [10] was “inactive”.
For `O=C1NC(=O)C(=Cc2ccc(-c3ccc(F)cc3O)o2)S1`, the Potency result in [1], in experiment [2], in experiment [3], in experiment [6] and in experiment [8] was “inactive” each time.
`CC(N[C@H]1CCCC[C@H]1NC(=O)c1ccc(Cl)cc1)c1cccc2ccccc12` (stereo partly specified): the Potency in [1] is 8.33 µM (active); in experiment [2], 5.26 µM (active); in experiment [9], 25.1 µM (active); in experiment [10], 7.08 µM (active). For the same compound, the Potency result in experiment [6], in experiment [8] and in [7] was “inactive” in each case.
Take `c1ccc(-c2nn3c(c2-c2ccnc4cc(OCCN5CCOCC5)ccc24)CCC3)nc1`: the Potency entry in experiment [1], in experiment [3], in experiment [4], in experiment [5], in experiment [8] and in [10] was “inactive” throughout. Moreover, in experiment [2], the Potency was 18.7 µM (active).
Regarding `COC(=O)N1CCN(Cc2cccc(NC(=O)Nc3ccc(C)nc3)c2F)CC1`, the Potency entry in experiment [1], in experiment [2], in [3], in experiment [4], in experiment [5] and in [6] was “inactive” in each case. Also, the Potency result in experiment [8], in experiment [7] and in [10] was “inactive” in each case.
Regarding `OC[C@H]1O[C@@H](Oc2ccc(O)cc2)[C@H](O)[C@@H](O)[C@H]1O`, the Potency entry in [1], in experiment [2], in [3], in [4], in experiment [5] and in experiment [6] was “inactive” throughout. The Potency entry in experiment [8] and in [7] was “inactive” throughout.
In the case of `CC[C@]1(O)C[C@H]2CN(CCC3=c4ccccc4=N[C]3[C@@](C(=O)OC)(c3cc4c(cc3OC)N(C)[C@H]3[C@@](O)(C(N)=O)[C@H](O)[C@]5(CC)C=CCN6CC[C@]43[C@@H]65)C2)C1`, the Potency is 0.0935 µM (active) in [1]; 0.0148 µM (active) in [2]; 0.0833 µM (active) in experiment [3]; 0.132 µM (active) in experiment [4]; 66.2 nM (active) in experiment [5]; 0.118 µM (active) in [6]. The Potency in experiment [8] was 59 nM (active); in experiment [7] it was 118 nM (active).
On to `CC(=CC(=O)Nc1ccccc1C(=O)O)c1ccc2ccccc2c1`, for which the Potency result in [1], in experiment [2], in [3], in experiment [4] and in experiment [5] was “inactive” each time. Besides, the Potency in [8] was 23500 nM (active).
Consider `CC(COc1ccccc1)N(CCCl)Cc1ccccc1` (stereo unspecified), for which the Potency in experiment [1] is 0.166 µM (active); in [2], 0.209 µM (active); in [3] it was 2.35 µM (active); in experiment [4] it was 2.96 µM (active); in experiment [5], 2640 nM (active). The Potency entry in experiment [6], in experiment [8], in experiment [7] and in experiment [10] was “inactive” each time. The activity (max response) in [9] is -3.42%.
On to `C#C[C@]1(O)CC[C@H]2[C@H]3CCc4cc(OC)ccc4[C@H]3CC[C@@]21C`, for which the Potency entry in [1], in experiment [2], in experiment [3], in experiment [4], in experiment [6] and in experiment [8] was “inactive” in each case. For the same compound, the Potency entry in experiment [7] is “inactive”.
Turning to `CC(=O)Oc1cc2c(s1)CCN(C(C(=O)C1CC1)c1ccccc1F)C2` (stereo unspecified), the Potency in [1] is 14.8 µM (active); in [2], 4.69 µM (active); in experiment [6], 18.7 µM (active). Further, in [9], the activity (max response) is -22.6% and -6.86%. For the same compound, in [10], the Potency entry is “inactive”.
As for `O=C(Nc1ccc(F)c(C(F)(F)F)c1)Nc1nnc(-c2ccncc2)s1`, the Potency entry in experiment [1], in experiment [2], in [3], in experiment [4], in [5] and in [6] was “inactive” each time. In addition, the Potency result in experiment [8] and in experiment [7] was “inactive” in each case. Besides, the activity (max response) in experiment [9] is 4.96%.
As for `COc1nc(-c2ccc3c(c2)OCO3)n(-c2ccc(NC(=O)CSc3ccccc3)cc2)n1`, the Potency is 23.5 µM (active) in experiment [1] and 20.9 µM (active) in [2]. Moreover, the Potency entry in experiment [3], in experiment [4], in experiment [5], in [6], in [8] and in experiment [7] was “inactive” each time. The Potency entry in experiment [10] was “inactive”.
Regarding `NS(=O)(=O)c1cc(C(=O)O)c(NCc2ccco2)cc1Cl`, the Potency result in experiment [1], in experiment [2], in [3], in experiment [4], in experiment [5] and in experiment [10] was “inactive” in each case. Besides, the activity (max response) in [9] was -1.8%.
`CCCCN(CCCC)CC(O)c1cc(Cl)cc2c1-c1ccc(Cl)cc1C2=Cc1ccc(Cl)cc1` (stereo unspecified): the Potency entry in [1], in [2], in [3], in [4], in experiment [6] and in [8] was “inactive” in each case. Also, in experiment [7], the Potency result is “inactive”.
Consider `C=C1CCC2[C@](C)(CO)C(O)CC[C@]2(C)C1CC=C1C(=O)OCC1O` (stereo partly specified), for which the Potency entry in [1], in experiment [2], in experiment [3], in experiment [4], in experiment [5] and in experiment [6] was “inactive” each time. In addition, in experiment [7], the Potency result was “inactive”. The Potency in experiment [8] was 34 nM (active).
